{"source": "PubChem BioAssay AID1159580", "about": "(chemical genetic matrix, 2015)", "test": "chemical genetic growth profiling, strain panel (AID 1159580);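 note: tested at 20 µM; growth read once vehicle control cultures reached saturation at 30 °C; 1 = growth at the plate median or of vehicle wells; lower values mean less growth of the strain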", "settings": "S. cerevisiae deletion strains, growth OD", "note": "Out of some 5,500 compounds screened, about 2,000 (36%) were called active. Inconclusive results (about 18%) are left out. Some of the results follow. A number with no mark means an inactive call. Cut-off read from the data, not from the text of the source: active = normalized growth mostly below about 0.91 (no sharp cut-off); inconclusive = no clear call, values can overlap the other calls; inactive = mostly above about 0.92."}
{"compound": "C=C1C(=O)O[C@@H]2[C@H]3O[C@]3(C)CCC=C(C)CC[C@@H]12", "values": [{"measurement": "normalized growth", "setting": "locus YAL040C, strain CLN3, active compounds read low", "value": 0.966}, {"measurement": "normalized growth", "setting": "locus YCL061C, strain MRC1 (second series), active compounds read low", "value": 0.96}, {"measurement": "normalized growth", "setting": "locus YDR363W, strain ESC2, active compounds read low", "value": 0.969}, {"measurement": "normalized growth", "setting": "locus YER002W, strain NOP16, active compounds read low", "value": 0.981}, {"measurement": "normalized growth", "setting": "locus YGR229C, strain SMI1, active compounds read low", "value": "0.822 (active)"}, {"measurement": "normalized growth", "setting": "locus YJR075W, strain HOC1, active compounds read low", "value": "0.906 (active)"}, {"measurement": "normalized growth", "setting": "locus YMR307W, strain GAS1, active compounds read low", "value": "0.766 (active)"}, {"measurement": "normalized growth", "setting": "locus YNL175C, strain NOP13, active compounds read low", "value": 0.956}, {"measurement": "normalized growth", "setting": "locus YNL197C, strain WHI3, active compounds read low", "value": 0.95}, {"measurement": "normalized growth", "setting": "locus YNL224C, strain SQS1, active compounds read low", "value": 0.967}, {"measurement": "normalized growth", "setting": "locus YNL322C, strain KRE1, active compounds read low", "value": 0.945}, {"measurement": "normalized growth", "setting": "locus YOR083W, strain WHI5 (second series), active compounds read low", "value": 0.972}, {"measurement": "normalized growth", "setting": "locus YPL055C, strain LGE1, active compounds read low", "value": 0.945}]}
